# Inconclusive results are not listed. Calls of active or inactive are those of the source. Unless noted, calls follow the shape of the dose curve; as a rule, active = well fitted curve in the direction sought with a large enough effect; inconclusive = small, poorly fitted or top-dose-only effect, or another doubt; inactive = no such curve, though single readings can be large; an effect the other way counts as inactive or inconclusive.
# Assays:
# [1] = biological target: Calcium and integrin-binding protein 1 (Homo sapiens) (UniProt Q99828); experiment: Primary qHTS for Identification of Calcium Integrin Binding Protein 1 (CIB1) Competitor (AID 1508620);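 also: GST tagged CIB1 binding a fluorescein labelled alphaIIb integrin peptide tracer; top concentration of the series differs between compounds; % is scaled to controls: 0 for no effect and ±100 for the full control effect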
# Sequence of Calcium and integrin-binding protein 1 (Homo sapiens) (Q99828 whole entry, looked up): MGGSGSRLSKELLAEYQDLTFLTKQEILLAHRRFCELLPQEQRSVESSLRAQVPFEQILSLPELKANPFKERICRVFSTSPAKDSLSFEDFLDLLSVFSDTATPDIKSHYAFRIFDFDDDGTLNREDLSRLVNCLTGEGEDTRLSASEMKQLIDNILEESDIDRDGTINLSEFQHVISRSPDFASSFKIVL
# In short: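 Fluorescence polarization competition: GST-tagged CIB1 (1 uM final) preincubated with compound 15 min at room temperature, then FITC-labelled alphaIIb peptide (100 nM final) added. After 15 min at room temperature, polarization read at Ex 480/Em 540.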
# [2] = Primary qHTS for inhibitors of nuclear receptor binding SET domain protein 2 (NSD2) in an RCH-ACV wild type WT cells (2C) (AID 1645877); also: nearly all actives have a fitted effect of over 70% in size; also: potency is read from the fitted curve at half-maximal effect
# [3] = biological target: Catechol O-methyltransferase (Homo sapiens) (UniProt P21964); experiment: Confirmatory Screen for Target Class Profiling of Small Molecule Inhibitors of Methyltransferases (AID 1745852); conditions: MTase-Glo luminescence, SAH detection, recombinant enzyme; measured here: COMT max response; stronger effect = lower value
# Sequence of Catechol O-methyltransferase (Homo sapiens) (P21964 whole entry, looked up): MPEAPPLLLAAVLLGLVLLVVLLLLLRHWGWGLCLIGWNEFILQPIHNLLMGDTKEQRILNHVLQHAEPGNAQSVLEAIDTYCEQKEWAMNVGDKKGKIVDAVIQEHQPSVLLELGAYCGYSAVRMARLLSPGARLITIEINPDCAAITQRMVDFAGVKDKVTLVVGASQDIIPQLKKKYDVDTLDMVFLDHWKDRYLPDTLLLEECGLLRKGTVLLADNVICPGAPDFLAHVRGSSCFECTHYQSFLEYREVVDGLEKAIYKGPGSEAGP
# [4] = biological target: Cytochrome P450 2D6 (Homo sapiens) (UniProt P10635); experiment: Cytochrome P450 family 2 subfamily D member 6 (CYP2D6) small molecule antagonists: luciferase biochemical (cell-free) qHTS assay (AID 1645840; active = well fitted curve in the direction sought with a large enough effect in the repeat runs; an effect the other way counts as inactive or inconclusive; also: nearly all actives have a fitted effect of over 55% in size; also: potency is read from the fitted curve at half-maximal effect)
# Sequence of Cytochrome P450 2D6 (Homo sapiens) (P10635 whole entry, looked up): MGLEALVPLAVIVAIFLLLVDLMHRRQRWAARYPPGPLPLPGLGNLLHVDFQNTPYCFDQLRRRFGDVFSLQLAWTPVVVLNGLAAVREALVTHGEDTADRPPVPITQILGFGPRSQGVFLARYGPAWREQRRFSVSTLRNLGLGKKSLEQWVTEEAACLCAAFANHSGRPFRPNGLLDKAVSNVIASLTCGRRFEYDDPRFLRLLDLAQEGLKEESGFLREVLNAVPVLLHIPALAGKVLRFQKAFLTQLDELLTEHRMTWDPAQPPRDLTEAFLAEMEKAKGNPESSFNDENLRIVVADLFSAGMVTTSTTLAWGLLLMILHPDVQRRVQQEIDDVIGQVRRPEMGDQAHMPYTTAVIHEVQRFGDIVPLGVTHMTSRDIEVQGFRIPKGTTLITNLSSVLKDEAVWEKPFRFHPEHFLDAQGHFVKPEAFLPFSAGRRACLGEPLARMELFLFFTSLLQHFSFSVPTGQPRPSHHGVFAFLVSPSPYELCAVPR
# In short: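 P450-Glo luminescent screen: recombinant CYP2D6 enzyme–proluciferin substrate mix preincubated with compound 10 min at room temperature, then NADPH regeneration added for 1 h at room temperature. Detection reagent added for 20 min; luciferin light read as relative luminescence units.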
# [5] = biological target: Cytochrome P450 2C9 (Homo sapiens) (UniProt P11712); experiment: Cytochrome P450 family 2 subfamily C member 9 (CYP2C9) small molecule antagonists: luciferase biochemical (cell-free) qHTS assay (AID 1645842; active = well fitted curve in the direction sought with a large enough effect in the repeat runs; an effect the other way counts as inactive or inconclusive; also: nearly all actives have a fitted effect of over 55% in size; also: potency is read from the fitted curve at half-maximal effect)
# Sequence of Cytochrome P450 2C9 (Homo sapiens) (P11712 whole entry, looked up): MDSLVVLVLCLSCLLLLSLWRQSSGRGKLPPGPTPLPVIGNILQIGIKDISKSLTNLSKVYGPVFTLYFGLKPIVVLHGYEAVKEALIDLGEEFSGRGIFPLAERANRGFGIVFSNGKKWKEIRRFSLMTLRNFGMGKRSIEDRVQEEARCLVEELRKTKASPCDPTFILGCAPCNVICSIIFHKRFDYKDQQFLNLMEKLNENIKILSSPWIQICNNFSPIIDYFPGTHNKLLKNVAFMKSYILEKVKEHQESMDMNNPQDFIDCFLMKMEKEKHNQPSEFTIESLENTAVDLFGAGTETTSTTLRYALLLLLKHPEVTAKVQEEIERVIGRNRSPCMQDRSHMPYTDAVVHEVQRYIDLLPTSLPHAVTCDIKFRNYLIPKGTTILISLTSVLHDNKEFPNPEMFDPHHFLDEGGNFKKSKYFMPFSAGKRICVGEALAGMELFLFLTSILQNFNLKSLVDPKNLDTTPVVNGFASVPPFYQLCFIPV
# In short: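 Luminescence, after 20 min with luciferin detection reagent, reflected CYP2C9 turnover during a 1 h NADPH-driven reaction at 37C. Enzyme-substrate mix contained 0.4% bovine serum albumin and was preincubated with compound 10 min at room temperature.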
# [6] = Primary qHTS for inhibitors of nuclear receptor binding SET domain protein 2 (NSD2) in an isogenic RCH-ACV NSD2 p.E1099K mutant (9B) (AID 1645876); also: nearly all actives have a fitted effect of over 70% in size; also: potency is read from the fitted curve at half-maximal effect; as to activity change, negative = viability loss: % is scaled to controls: 0 for no effect and ±100 for the full control effect
# [7] = biological target: N-terminal Xaa-Pro-Lys N-methyltransferase 1 (Homo sapiens) (UniProt Q9BV86); experiment: Confirmatory qHTS for Inhibitors of N-terminal methyltransferase 1 (NTMT1): MTaseGlo Assay (AID 1645874);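 also: luminescence from SAH made as NTMT1 methylates SPKRIA peptide using SAM; series mostly up to about 100 µM; 0% = DMSO control and -100% = no-enzyme control; nearly all actives have a fitted effect of over 65% in size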
# Sequence of N-terminal Xaa-Pro-Lys N-methyltransferase 1 (Homo sapiens) (Q9BV86 whole entry, looked up): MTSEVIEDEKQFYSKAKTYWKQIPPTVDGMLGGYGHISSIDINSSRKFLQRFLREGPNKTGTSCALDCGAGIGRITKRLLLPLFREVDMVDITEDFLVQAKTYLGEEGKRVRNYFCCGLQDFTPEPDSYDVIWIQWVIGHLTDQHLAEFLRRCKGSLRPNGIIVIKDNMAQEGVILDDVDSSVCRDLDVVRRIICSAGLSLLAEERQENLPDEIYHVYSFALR
# In short: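 NTMT1 (125 nM) preincubated 15 min with compound and 100 uM SAM, then 1 uM SPKRIA peptide added for 30 min at room temperature. SAH detected by MTase-Glo luminescence; normalized to no-enzyme and DMSO controls, fitted to 4-parameter Hill.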
smiles,measurement,setting,value
CO[C@H]1/C=C\O[C@@]2(C)Oc3c(C)c(O)c4c(O)c(c5c(nc6cc(C)ccn65)c4c3C2=O)NC(=O)/C(C)=C\C=C/[C@H](C)[C@H](O)[C@@H](C)[C@@H](O)[C@@H](C)[C@H](OC(C)=O)[C@@H]1C,Potency,[1],inactive
same,Potency,[2],10300 nM (active)
C=C(C(=O)O)[C@@H]1CC[C@@]2(C)CC[C@H](O)[C@@]2(C(C)=O)C1,Potency,[1],inactive
same,Potency,[2],16300 nM (active)
same,activity,[3],-66.3%
CN(C)CCn1cc(S(=O)(=O)c2cccc(F)c2)c2cccnc21,Potency,[4],21300 nM (active)
same,Potency,[5],inactive
same,Potency,[2],inactive
O=C(c1cc2c(cc1F)OC(c1ccc(F)cc1)(c1ccc(Cl)cc1Cl)O2)N1CCOCC1 (stereo not drawn),Potency,[1],inactive
same,Potency,[2],20500 nM (active)
Cc1cc(-c2cc(O)ccc2Cl)cc2nnc(Nc3ccc(OCCN4CCCC4)cc3)nc12,Potency,[4],16900 nM (active)
same,Potency,[5],12000 nM (active)
same,Potency,[6],3250 nM (active)
same,Potency,[2],2900 nM (active)
CN1CCN(C(=O)c2ccc3cc(CCNc4ncnc5ccc(C#N)cc45)ccc3c2)CC1,Potency,[1],inactive
same,Potency,[2],1320 nM (active)
same,activity,[3],-7.48%
O=C(O)CCCCCC[C@H]1C(=O)NC(=O)N1CC[C@@H](O)C1CCCCC1,Potency,[1],inactive
same,Potency,[2],inactive
OC[C@@]1(O)CO[C@@H](OC[C@H]2O[C@@H](Oc3c[nH]c4ccccc34)[C@H](O)[C@@H](O)[C@@H]2O)[C@@H]1O,Potency,[1],inactive
same,Potency,[2],inactive
CC12CCC(OC3OC(CO)C(O)C(OC4OC(CO)C(O)C(O)C4O)C3O)CC1=CCC1C2CCC2(C)/C(=C3/COC(=O)C3)CCC12O (stereo not drawn),Potency,[1],inactive
same,Potency,[2],inactive
Cc1cccc(C)c1-n1c(=O)c2cnc(Nc3ccc(N4CCN(C)CC4)cc3)nc2n2c3ccccc3nc12,Potency,[4],inactive
same,Potency,[5],8490 nM (active)
same,Potency,[6],205 nM (active)
same,Potency,[2],258 nM (active)
C[C@H](C(=O)NC1CCCC1)N(C(=O)Cn1nnc(-c2ccc3c(c2)OCO3)n1)C1CCCCC1,Potency,[4],19000 nM (active)
same,Potency,[5],2680 nM (active)
CC(=O)C=C=C1C(C)(C)CC(O[C@@H]2O[C@H](CO)[C@@H](O)[C@H](O)[C@H]2O)CC1(C)O (stereo partly drawn),Potency,[6],inactive
same,Potency,[2],inactive
OC[C@H]1O[C@@H](OC[C@H]2O[C@@H](OC/C=C/c3ccccc3)[C@H](O)[C@@H](O)[C@@H]2O)[C@@H](O)[C@@H]1O,Potency,[6],inactive
same,Potency,[2],inactive
COc1cc2c(cc1O)[C@H](c1ccc(O[C@@H]3O[C@H](CO)[C@@H](O)[C@H](O)[C@H]3O)c(OC)c1)[C@@H](CO)[C@](O)(CO)C2,Potency,[6],inactive
same,Potency,[2],inactive
C=C1C(OC2OCC(O)C(O)C2O)CC2C(C)(C)C(O)CCC2(C)C1CC/C(C)=C\CO (stereo not drawn),Potency,[2],8930 nM (active)
C=C(C)C(=O)OC1CC2(C)OC(=CC2=O)C(=C)CC2OC(=O)C(COC)C12 (stereo not drawn),Potency,[6],4010 nM (active)
same,Potency,[2],1790 nM (active)
same,activity,[3],-94%
CC(=O)OC[C@]12[C@H](OC(C)=O)C(=O)[C@@H]3[C@@H](OC(C)=O)[C@@]14O[C@@]3(C)COC(=O)c1cccnc1[C@@H](C)[C@H](C)C(=O)O[C@@H]([C@H](O)[C@@H]2OC(C)=O)[C@]4(C)O,Potency,[6],inactive
same,Potency,[2],inactive
CNC(=O)c1ccccc1Nc1cc(Nc2ccc(N3CCOCC3)cc2OC)ncc1C(F)(F)F,Potency,[5],4250 nM (active)
same,Potency,[7],inactive
same,Potency,[6],2900 nM (active)
same,Potency,[2],2900 nM (active)
O=C(O)/C=C/c1ccc(-c2ccc(O)c(C34CC5CC(CC(C5)C3)C4)c2)cc1,Potency,[6],325 nM (active)
same,Potency,[2],145 nM (active)
same,activity,[3],0.235%
CC1(C)C=CN2C(=O)C3=CCCN3C(=O)[C@@H]2C[C@@]12Nc1ccccc1C2=O,Potency,[6],inactive
same,Potency,[2],inactive
COCC1OC(OC(C)(C)C2CCC3(C)C=C(C4CCC5C4(C)CC(O)C4OC(C(C)(C)OC6OC(CO)C(O)C(O)C6NC(C)=O)CCC45C)CCC3O2)C(NC(C)=O)C(O)C1O (stereo not drawn),"activity change, negative = viability loss",[6],1.46% [at 9.23 µM] (inactive)
same,outcome,[2],inactive [at 9.23 µM]
CCCCNc1ncc2c(-c3ccc(F)cc3)nn(CC3CCC(N)CC3)c2n1 (stereo not drawn),Potency,[6],2240 nM (active)
same,Potency,[2],1620 nM (active)
CC[C@]12C=CCN3CC[C@@]4(c5cc([C@@]6(C(=O)OC)C[C@H]7C[C@@H](C(C)(F)F)CN(Cc8c6[nH]c6ccccc86)C7)c(OC)cc5N(C)[C@H]4[C@@](O)(C(=O)OC)[C@@H]1OC(C)=O)[C@@H]32,Potency,[6],139 nM (active)
same,Potency,[2],87.9 nM (active)
C=CC/C=C\C/C=C\CCCCCCCc1cccc(O)c1C(=O)O,Potency,[6],inactive
same,Potency,[2],inactive
CC(C)NCC(C(=O)N1CCN(c2ncnc3c2C(C)CC3O)CC1)c1ccc(Cl)cc1 (stereo not drawn),Potency,[5],inactive
same,Potency,[6],1830 nM (active)
same,Potency,[2],2300 nM (active)
CC1=C2C[C@H]3O[C@@]3(C)CCC3O[C@@]3(C)C[C@@]2(O)OC1=O (stereo partly drawn),Potency,[6],inactive
same,Potency,[2],inactive

# — PubChem BioAssay (NCATS)
